What all share (experiment): growth (OD600 after 10 h); higher = more growth (less inhibition)
In test [1] the test system is E. coli TESEC Alr+ wild-type control. The following applies: compound 0.1 mM; raw OD600 reference: median of DMSO wells 0.241, cell-free background 0.041. How it is done: (§1)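 TESEC Mtb Alr E. coli, or the Alr+ wild-type control, in 384-well plates with Prestwick library compounds at 0.1 mM and 1% DMSO, across arabinose induction levels of 1E3 to 1E7 nM. Growth is read as OD600 after 10 h at 37 °C in triplicate biological replicates.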

For test [2], the system named is E. coli TESEC Mtb Alr. The conditions noted are these: compound 0.1 mM. On the procedure:
as §1

The test system of a further test is E. coli TESEC Mtb Asd. The conditions noted are these: compound 0.1 mM. How it is done:
(§2)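 TESEC E. coli strains in which the native enzyme is deleted and replaced by arabinose-inducible Mtb Asd, DapB, CysH or TrpD, each grown in its selective medium. Strains were screened against the Prestwick library at 0.1 mM and 1% DMSO in 384-well format at low and high arabinose induction. Growth is read as OD600 after 10 h in triplicate.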

The next test concerns E. coli TESEC Mtb DapB. The following applies: compound 0.1 mM. How it is done:
as §2

In test [3] the test system is E. coli TESEC Alr+ wild-type control. The conditions noted are these: compound 0.1 mM; raw OD600 reference: median of DMSO wells 0.49, cell-free background 0.052. On the procedure: (§3)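 TESEC Mtb Alr E. coli (ΔaraC ΔtolC ΔentC Δalr ΔdadX, arabinose-inducible Mtb Alr) or the Alr+ wild-type control strain, grown in defined M9-fructose medium without D-alanine in 96-well plates with Prestwick library compounds at 0.1 mM and 1% DMSO. Low Alr induction is 0.1 µM arabinose and high induction is 10 mM arabinose.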

In test [4] the test system is E. coli TESEC Mtb Alr. The conditions noted are these: compound 0.1 mM. On the procedure: as §3
The source holds these as a separate data set.

[5] abbreviates: arabinose 1000 nM, raw OD600 reference: median of DMSO wells 0.294, cell-free background 0.041.
The mark [6] stands for this setting: arabinose 10000 nM, raw OD600 reference: median of DMSO wells 0.264, cell-free background 0.041.
[7] abbreviates: arabinose 100000 nM, raw OD600 reference: median of DMSO wells 0.201, cell-free background 0.041.
The mark [8] stands for this setting: arabinose 1000000 nM, raw OD600 reference: median of DMSO wells 0.193, cell-free background 0.041.
Where [9] appears, read: arabinose 10000000 nM, raw OD600 reference: median of DMSO wells 0.146, cell-free background 0.041.
Setting [10] is: arabinose induction (level): High, raw OD600 reference: median of DMSO wells 0.331, cell-free background 0.041.
Where [11] appears, read: arabinose induction (level): Low, raw OD600 reference: median of DMSO wells 0.417, cell-free background 0.041.
The mark [12] stands for this setting: arabinose induction (level): High, raw OD600 reference: median of DMSO wells […], cell-free background 0.041.
Setting [13] is: arabinose induction (level): Low, raw OD600 reference: median of DMSO wells 0.227, cell-free background 0.041.
The mark [14] stands for this setting: arabinose 100 nM, raw OD600 reference: median of DMSO wells 0.413, cell-free background 0.052.
Where [15] appears, read: arabinose 10000000 nM, raw OD600 reference: median of DMSO wells […], cell-free background 0.052.

Counter-ions that a name gives are not always drawn. ± gives the standard deviation of the averaged measurements.

Take `Cc1cccc(CN2CCN(C(c3ccccc3)c3ccc(Cl)cc3)CC2)c1` (stereo not given) [Meclozine dihydrochloride]: the growth in test [1] worked out at 0.278 ± 0.0073; with E. coli TESEC Mtb Alr [2] (setting [5]) it was 0.279 ± 0.011; in the test on E. coli TESEC Mtb Alr [2] (setting [6]), 0.302 ± 0.006; with E. coli TESEC Mtb Alr [2] (setting [7]) it was 0.174 ± 0.023; in the test on E. coli TESEC Mtb Alr [2] (setting [8]), 0.129 ± 0.0042; in the test with E. coli TESEC Mtb Alr [2] (setting [9]), 0.185 ± 0.0054. Further, the growth with E. coli TESEC Mtb Asd (setting [10]) amounted to 0.207 ± 0.024; with E. coli TESEC Mtb Asd (setting [11]) it was 0.242 ± 0.0061; with E. coli TESEC Mtb DapB (setting [12]), 0.209 ± 0.0042; in the test on E. coli TESEC Mtb DapB (setting [13]) it was 0.247 ± 0.021; in test [3], 0.427 ± 0.021; with E. coli TESEC Mtb Alr [4] (setting [14]), 0.428 ± 0.031. The molecule further had a growth in the test with E. coli TESEC Mtb Alr [4] (setting [15]) of 0.143 ± 0.0093.
Consider `CN(C)CCOC(=O)C(c1ccccc1)C1(O)CCCC1` (stereo not given) [Cyclopentolate hydrochloride], for which the growth in test [1] came out at 0.219 ± 0.0068; in the test on E. coli TESEC Mtb Alr [2] (setting [5]), 0.29 ± 0.0093; in the test on E. coli TESEC Mtb Alr [2] (setting [6]) it was 0.27 ± 0.01; in the test on E. coli TESEC Mtb Alr [2] (setting [7]), 0.183 ± 0.014; in the test on E. coli TESEC Mtb Alr [2] (setting [8]) it was 0.19 ± 0.018; with E. coli TESEC Mtb Alr [2] (setting [9]), 0.133 ± 0.0078. In addition, the growth in the test with E. coli TESEC Mtb Asd (setting [10]) is 0.198 ± 0.013; with E. coli TESEC Mtb Asd (setting [11]), 0.334 ± 0.1; in the test on E. coli TESEC Mtb DapB (setting [12]) it was 0.192 ± 0.021; in the test with E. coli TESEC Mtb DapB (setting [13]), 0.231 ± 0.045; in test [3], 0.54 ± 0.099; in the test on E. coli TESEC Mtb Alr [4] (setting [14]) it was 0.4313 ± 0.0024. This molecule registered a growth in the test on E. coli TESEC Mtb Alr [4] (setting [15]) of 0.316 ± 0.018.
`COc1cccc2c1C(=O)c1c(O)c3c(c(O)c1C2=O)C[C@@](O)(C(=O)CO)C[C@@H]3O[C@H]1C[C@H](N)[C@H](O)[C@H](C)O1` [Doxorubicin hydrochloride]: the growth in test [1] turned out to be 0.0471 ± 0.00081; in the test with E. coli TESEC Mtb Alr [2] (setting [5]), 0.0479 ± 0.0023; in the test with E. coli TESEC Mtb Alr [2] (setting [6]), 0.047 ± 0.002; in the test with E. coli TESEC Mtb Alr [2] (setting [7]) it was 0.0467 ± 0.00066; with E. coli TESEC Mtb Alr [2] (setting [8]), 0.04497 ± 0.00012; in the test on E. coli TESEC Mtb Alr [2] (setting [9]) it was 0.0474 ± 0.0025. Further, the growth with E. coli TESEC Mtb Asd (setting [10]) stood at 0.0664 ± 0.0059; with E. coli TESEC Mtb Asd (setting [11]), 0.0616 ± 0.0028; with E. coli TESEC Mtb DapB (setting [12]), 0.0535 ± 0.00072; in the test on E. coli TESEC Mtb DapB (setting [13]) it was 0.0539 ± 0.001; in test [3] it was 0.05757 ± 0.00055; in the test on E. coli TESEC Mtb Alr [4] (setting [14]), 0.0599 ± 0.0035. Also, the growth with E. coli TESEC Mtb Alr [4] (setting [15]) was 0.0585 ± 0.00087.
For the molecule `Cc1ccc2c(c1)c1c3n2CCNC3CCC1` (stereo not given) [Pirlindole mesylate], the growth is 0.215 ± 0.0049 in test [1]; 0.252 ± 0.0064 in the test on E. coli TESEC Mtb Alr [2] (setting [5]); 0.262 ± 0.0058 in the test with E. coli TESEC Mtb Alr [2] (setting [6]); 0.182 ± 0.022 in the test with E. coli TESEC Mtb Alr [2] (setting [7]); 0.148 ± 0.003 with E. coli TESEC Mtb Alr [2] (setting [8]); 0.165 ± 0.011 in the test on E. coli TESEC Mtb Alr [2] (setting [9]). Besides, the growth in the test with E. coli TESEC Mtb Asd (setting [10]) turned out to be 0.177 ± 0.0082; with E. coli TESEC Mtb Asd (setting [11]), 0.259 ± 0.028; in the test with E. coli TESEC Mtb DapB (setting [12]), 0.18 ± 0.0019; in the test on E. coli TESEC Mtb DapB (setting [13]), 0.201 ± 0.024; in test [3] it was 0.485 ± 0.052; in the test with E. coli TESEC Mtb Alr [4] (setting [14]), 0.397 ± 0.0065. The molecule further showed a growth with E. coli TESEC Mtb Alr [4] (setting [15]) of 0.351 ± 0.011.
For the molecule `CCN(CC)CCOC(=O)c1ccc(N)cc1` [Procaine hydrochloride], the growth came out at 0.254 ± 0.0063 in test [1]; 0.254 ± 0.065 in the test with E. coli TESEC Mtb Alr [2] (setting [5]); 0.273 ± 0.0077 in the test with E. coli TESEC Mtb Alr [2] (setting [6]); 0.2 ± 0.034 in the test with E. coli TESEC Mtb Alr [2] (setting [7]); 0.193 ± 0.0097 in the test on E. coli TESEC Mtb Alr [2] (setting [8]); 0.146 ± 0.0049 with E. coli TESEC Mtb Alr [2] (setting [9]). Also, the growth with E. coli TESEC Mtb Asd (setting [10]) came to 0.339 ± 0.035; in the test on E. coli TESEC Mtb Asd (setting [11]) it was 0.384 ± 0.038; in the test with E. coli TESEC Mtb DapB (setting [12]), 0.203 ± 0.026; with E. coli TESEC Mtb DapB (setting [13]) it was 0.251 ± 0.046; in test [3] it was 0.52 ± 0.05; with E. coli TESEC Mtb Alr [4] (setting [14]), 0.412 ± 0.0056. The molecule also returned a growth in the test with E. coli TESEC Mtb Alr [4] (setting [15]) of 0.259 ± 0.17.

These data come from the supplement of paper PMC9262897, “Low-cost anti-mycobacterial drug discovery using engineered E. coli” (Nature Communications, 2022).
